# Compound activity deposited in PubChem BioAssay by The Scripps Research Institute Molecular Screening Center.
# Hits are enriched below; roughly 2% of the tested compounds scored in any of these assays.
# PME-1 primary – PME-1 inhibitors via competitive probe labeling, primary screen, biochemical, fluorescence polarization, FP-Rh probe, HTS | recombinant PME-1 | inhibition, % at 5.9 µM | 320,000 tested, 0.53% active | AID 2130, 2009;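 active = inhibition above the campaign mean of all compounds plus 3 SD, cut at about 26% in these data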;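 also: competitive labeling of PME-1 active site by serine hydrolase directed probe; 0% = PME-1 with DMSO and 100% = wells lacking PME-1 enzyme; inhibitors block probe labeling so polarization falls and inhibition rises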
# Target sequence (Q9Y570 whole entry, looked up): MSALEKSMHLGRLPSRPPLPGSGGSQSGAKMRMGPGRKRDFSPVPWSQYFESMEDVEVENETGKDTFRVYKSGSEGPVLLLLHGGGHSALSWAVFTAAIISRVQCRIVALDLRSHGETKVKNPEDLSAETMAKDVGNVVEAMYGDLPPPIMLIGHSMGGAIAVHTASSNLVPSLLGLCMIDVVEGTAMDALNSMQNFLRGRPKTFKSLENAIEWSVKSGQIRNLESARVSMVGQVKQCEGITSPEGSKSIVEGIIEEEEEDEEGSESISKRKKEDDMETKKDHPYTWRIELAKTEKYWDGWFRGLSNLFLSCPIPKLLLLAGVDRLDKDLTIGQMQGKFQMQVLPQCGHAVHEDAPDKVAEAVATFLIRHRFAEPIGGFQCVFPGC
# LYPLA1 inh – LYPLA1 inhibitors, primary screen, counter-screen for PME1 inhibitor project, biochemical, fluorescence polarization, FP-Rh probe ABPP; 320,000 tested, 0.16% active; AID 2174, 2009; inhibition, % at 5.9 µM; Acyl-protein thioesterase 1 (Homo sapiens), O75608; recombinant LYPLA1;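 active = inhibition above the mean of all tested compounds plus 3 SD, set per campaign, cut at about 14% in these data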;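 also: inhibitors block serine hydrolase probe labeling of LYPLA1 so polarization falls; 0% = enzyme with DMSO and 100% = wells lacking LYPLA1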
# Target sequence (O75608 whole entry, looked up): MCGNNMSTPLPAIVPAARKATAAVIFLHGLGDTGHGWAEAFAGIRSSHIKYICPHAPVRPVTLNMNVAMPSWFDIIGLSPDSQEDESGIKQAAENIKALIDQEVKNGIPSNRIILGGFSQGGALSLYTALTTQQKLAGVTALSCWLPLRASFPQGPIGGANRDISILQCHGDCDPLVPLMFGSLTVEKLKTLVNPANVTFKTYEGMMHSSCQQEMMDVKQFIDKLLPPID
# LYPLA2 inh – LYPLA2 inhibitors, primary screen, counter-screen for PME1 inhibitor project, biochemical, fluorescence polarization, FP-Rh probe ABPP | Acyl-protein thioesterase 2 (Homo sapiens), O95372 | recombinant LYPLA2 | inhibition, % at 5.9 µM | 320,000 tested, 0.38% active;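 active = inhibition above the screen-wide mean plus 3 SD, limit set per campaign, cut at about 26% in these data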;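 also: 0% = LYPLA2 with DMSO and 100% = wells lacking LYPLA2 enzyme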
# Fam108B inh – mouse Fam108B serine hydrolase inhibitors, primary screen, counter-screen for RBBP9 inhibitor project, biochemical, fluorescence polarization; 300,000 tested, 0.33% active; recombinant Fam108B, FP-Rh probe fluorescence polarization; AID 1947, 2009; inhibition, % at 9.51 µM;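 active = inhibition above the screen mean inhibition plus 3 SD, computed separately per campaign, cut at about 18% in these data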;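 also: inhibitors lower polarization as less probe binds the enzyme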
# GSTO1 counter – inhibitors of recombinant GSTO1, primary screen, counter-screen for RBBP9 inhibitor project, biochemical, fluorescence polarization. Glutathione S-transferase omega-1 (Homo sapiens), P78417. activity-based probe fluorescence polarization. inhibition, % at 5.96 µM. 300,000 tested, 1.1% active;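 active = inhibition above the campaign mean inhibition plus 3 SD, cut at about 35% in these data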;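 also: 0% = GSTO1-1 with DMSO and 100% = wells lacking GSTO1-1 enzyme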
# PREPL inhibitor – PREPL enzyme inhibitors, primary screen, biochemical, fluorescence polarization | recombinant PREPL, fluorescence polarization activity-based probe | inhibition, % at 5.96 µM | 320,000 tested, 0.68% active | AID 2751, 2010; in the data active = inhibition above about 43%;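 also: 0% = enzyme with DMSO and 100% = wells lacking enzyme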
# GSTO1 inh conf – GSTO1 inhibitor hit confirmation, counter-screen for RBBP9 inhibitor project, biochemical, fluorescence polarization, triplicate; shares compounds with GSTO1 counter; recombinant GSTO1, probe fluorescence polarization; inhibition, % at 5.96 µM; 2,400 tested, 54% active;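 active = inhibition above the primary screen's cutoff, its mean inhibition plus 3 SD, cut at about 35% in these data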;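 also: loss of polarization as inhibitors block binding of rhodamine sulfonate ester activity probe; 0% = GSTO1 with DMSO and 100% = wells lacking GSTO1 enzyme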
# GSTO1 recomb ABPP – inhibitors of purified human GSTO1, late-stage follow-up, biochemical, gel ABPP, SE-Rh probe, percent inhibition | inhibition, % at 1 µM | 130 tested, 30% active | AID 463110, 2010 | recombinant GSTO1, gel ABPP SE-Rh probe fluorescence | shares compounds with GSTO1 counter;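 active = inhibition of the enzyme GSTO1 above about 75%, limit read from the data; inactive = inhibition below that limit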
# Starred values were filed as active, the others as inactive; x = no result given.
SMILES,PME-1 primary,LYPLA1 inh,LYPLA2 inh,Fam108B inh,GSTO1 counter,PREPL inhibitor,GSTO1 inh conf,others
Oc1ccc2ccccc2c1C1Nc2cccc3cccc(c23)N1,12,-11,-3,10,42*,22,24,
O=C(Nc1nc(-c2ccccn2)cs1)c1cc2ccccc2o1,-21,-4,-4,-6,48*,1,39*,
COc1cc(CNCc2ccncc2)cc(Br)c1OCc1ccccc1F,-10,-2,0,9,6,-25,x,
CC(=O)c1ccc(-c2ccc(C(=O)Nc3nc(C)c(C(C)=O)s3)o2)cc1,-14,-1,-4,x,x,17,x,
Cc1[nH]c2ccccc2c1C(=O)COC(=O)c1ccc([N+](=O)[O-])s1,18,-1,2,6,52*,11,20,
O=C(O)C1Cc2ccccc2CN1C(=O)CCl (centres undefined),-10,-3,0,4,70*,-6,98*,GSTO1 recomb ABPP=82*
Cc1nnc(SC(C)C#N)n1-c1ccccc1 (centres undefined),0,3,2,-2,-8,2,x,
COc1ccc(C(CNC(=O)COc2c(C)cc(C)cc2C)N2CCOCC2)cc1 (centres undefined),-2,-3,6,x,x,10,x,
Cc1ccc(-n2nc3ccc(N)cc3n2)cc1Cl,10,-1,-9,0,44*,17,8,
O=C(N=Nc1c(O)[nH]c2ccc([N+](=O)[O-])cc12)c1ccccc1[N+](=O)[O-],1,1,6,7,43*,14,46*,
O=C(Nc1ccc(Cl)cn1)c1ccc(COc2ccccc2Br)o1,-18,-6,-8,-12,63*,-15,3,
COCCNC(=O)NC1(C(F)(F)F)Oc2ccc(Cl)cc2O1 (centres undefined),2,3,-9,2,38*,17,5,
CCN(CC(=O)NCc1ccc(Cl)cc1)C(=O)CSCC(=O)Nc1cccc(C)c1,1,5,5,-2,44*,3,8,
CCN(CC(=O)Nc1c(F)cccc1F)C(=O)c1cccnc1Sc1ccccc1,5,3,7,3,2,23,x,
O=C1C(N2CCOCC2)=C(n2nnc3ccccc32)C(=O)c2ccccc21,0,-2,14,11,77*,7,84*,
CCOc1ccc(NC(=O)CCc2c(C)nn(-c3ccc(N4CCCCC4)nn3)c2C)cc1,1,5,1,-2,6,9,x,
CC(Oc1ccc(Cl)cc1Cl)C(=O)NC1=NN(c2ccccc2)C(=O)C1 (centres undefined),7,-4,-2,3,39*,13,-2,
CCCc1nnc(NC(=O)CSc2nc3ccccc3[nH]2)s1,-9,-1,1,-1,12,2,x,
c1ccc(COCCC2CO2)cc1 (centres undefined),-4,-1,-6,-1,61*,-4,72*,GSTO1 recomb ABPP=59
Cc1ccccc1Cc1c(C)nc2nc(SCC(=O)NCCCN3CCCCC3)nn2c1C,-3,0,1,1,1,1,x,
CCN(CC(=O)NC(C)(C)C)C(=O)CCl,-8,1,5,3,67*,-6,86*,GSTO1 recomb ABPP=11
CCOC(=O)c1sc(N(Cc2ccccc2)C(=O)CCl)nc1C,-6,-7,0,7,84*,2,92*,
CC(=O)Nc1c2c3c(cccc3n(C)c1=O)C(=O)c1ccccc1-2,2,4,3,3,17,12,x,
COc1cccc(N(C(=O)CCl)C(C(=O)NCCc2ccccc2)c2cccs2)c1 (centres undefined),-5,-2,-1,-4,94*,16,95*,GSTO1 recomb ABPP=75*
C[C@H](NS(=O)(=O)c1ccc2c(c1)OCCCO2)C(=O)N1CCN(Cc2ccc(C#N)cc2)CC1,-2,0,1,x,x,3,x,
SMILES,PME-1 primary,LYPLA1 inh,LYPLA2 inh,Fam108B inh,GSTO1 counter,PREPL inhibitor,GSTO1 inh conf,others
Cc1nc(N/N=C/c2ccc(O)cc2O)cc(N2CCOCC2)n1,4,9,4,3,7,11,x,
COc1ccc(NC(=O)CN(C)CC(=O)NC2CCC(C)CC2)cc1 (centres undefined),-1,3,7,x,x,-1,x,
COc1ccc(C(=O)OCC(=O)NC2CC2)cc1F,x,x,x,x,x,10,x,
COC(=O)CCC(=O)OC1(C)C(=O)C=C2C=C(C3CC3)N(C3CC3)C=C2C1=O (centres undefined),5,5,5,1,52*,12,20,
O=C(O)/C=C/C(O)c1ccc(Cl)cc1 (centres undefined),-2,0,2,-2,9,-9,x,
CN1CCN(c2nc3c(c(=O)[nH]c(=O)n3C)n2Cc2ccccc2)CC1,-4,0,4,4,9,10,x,
CN(C)c1ccc(N/C=C/C(=O)c2ccccc2)cc1,1,0,5,0,62*,35,-1,
Oc1ccc(-c2nc(-c3ccc(O)c(O)c3)cs2)cc1,14,-6,-3,-1,47*,12,6,
O=C(CN1CCN(Cc2ccccc2Cl)CC1)N/N=C/c1ccco1,3,0,0,5,2,10,x,
CN(C(=O)COC(=O)c1ccc(=O)n(Cc2ccccc2)n1)C1CCCCC1,3,2,7,x,x,33,x,
CC(=O)Oc1c(Cl)c(N2CCOCC2)c(OC(C)=O)c2ccccc12,6,-2,6,1,44*,5,9,
O=C(Nc1ccc2c(c1)OCO2)c1cc(-c2ccc(O)cc2)on1,4,-3,-5,-2,13,4,x,
O=C(Nc1ccccn1)C1CCN(C(=O)Nc2ccccc2)CC1,0,-3,5,1,13,-10,x,
CC(Oc1ccccc1)C(=O)N=Nc1c(O)[nH]c2ccc([N+](=O)[O-])cc12 (centres undefined),-6,3,5,-1,61*,12,74*,
COC(=O)Cc1ccc(NC(=O)c2ccc3c(c2)C(=O)N(Cc2ccco2)C3=O)cc1,7,2,5,0,-4,4,x,
